25 compounds from PubChem BioAssay (EPA / NIEHS) can be followed below.

Results filed as inconclusive are left out. Activity calls are given as the source filed them. The calls were made as follows: active = hit-call score of the fitted dose curve at least 0.9, where 1 is the maximum; inconclusive = response in the unintended direction; inactive = score below 0.9.

The nature of the experiment: ATG_XTT_Cytotoxicity: Cytotoxicity Assessment in the Attagene TRANS-FACTORIAL HepG2 Assay (AID 2283584). As for the experimental part: ATG_XTT_Cytotoxicity is a cell-based, single-readout assay that uses HepG2, a human liver cell line, with measurements taken at 24 hours after chemical dosing in a 24-well plate.ATG_XTT_Cytotoxicity is one of one assay component(s) measured or calculated from the ATG_XTT_Cytotoxicity assay. It is designed to make measurements of cell number, a form of viability reporter, as detected with […] signals by XTT cytotoxicity assay technology.Data from the assay component ATG_XTT_Cytotoxicity was analyzed into 1 assay endpoint. This assay endpoint, ATG_XTT_Cytotoxicity, was analyzed in the positive analysis fitting direction relative to DMSO as the negative control and baseline of activity. Using a type of viability reporter, loss-of-signal activity can be used to understand changes in the viability. Furthermore, this assay endpoint can be referred to as a primary readout, because the performed assay has only produced 1 assay endpoint. To generalize the intended target to other relatable targets, this assay endpoint is annotated to the cell cycle intended target family, where the subfamily is cytotoxicity.
Human liver HepG2 cells are transiently transfected with multiple reporter transcription units (MRTUs) in 6-well plates using FuGene 6 reagent (Roche; 3 ml FuGene/1 mg DNA). The MRTU constructs are regulated by a cis-regulating element (promoter). […] A major difference between the CIS and TRANS system is that in CIS activities of endogenous TFs are measured, whereas the TRANS assay evaluates changes in activities of exogenous, chimeric NR-Gal4 proteins. […] At the end of 24 hour incubation, total RNA was isolated using TriZol reagent (Invitrogen). The isolated RNA is then reverse-transcribed using oligo(dT) primer and Mo-MLV reverse transcriptase (Invitrogen) with DNAse I (Ambion) treatment for 30 min. The one-tenth of the produced cDNA was amplified by PCR using Taq DNA polymerase (Invitrogen) and two reporter sequence-specific primers. The PCR products were fluorescently labeled by primer extension with 6-arboxyfluorescein (6-FAM) 5'-labeled reporter sequence-specific primer (2 min at 95 C, 20 s at 68 C and 10 min at 72 C) and these products were digested with 5U of HpaI (New England Biolabs) for 2h at 37 C. The fragments were purified using Qiaquick PCR columns (Qiagen), analyzed on an ABI 3130xL genetic analyzer (Applied Biosystems) with peak positions identified by using a set of X-rhodamine (ROX)-labeled MapMarker1000 molecular weight standards (BioVentures). The raw capillary electrophoresis data was processed using Attagraph software (Attagene).
As to `N#Cc1nn(-c2c(Cl)cc(C(F)(F)F)cc2Cl)c(N)c1S(=O)C(F)(F)F` (stereo not given), the outcome was inactive.

On to `COc1cnc(OC)n2nc(NS(=O)(=O)c3c(OCC(F)F)cccc3C(F)(F)F)nc12`, for which the compound was called inactive.

As to `CON(C)C(=O)Nc1ccc(Cl)c(Cl)c1`, the compound was called inactive. For `C=CC1(C)OC(=O)N(c2cc(Cl)cc(Cl)c2)C1=O` (stereo not given), the outcome was inactive. Regarding `CCCCC(CC)COC(=O)c1ccccc1C(=O)OCC(CC)CCCC` (stereo not given), the result was inactive. As for `OC(c1ccc(Cl)cc1)(c1cncnc1)c1ccccc1Cl` (stereo not given), the compound was classed as inactive.

For the compound `CCOP(=S)(OCC)SCn1c(=O)oc2cc(Cl)ccc21`, the result was inactive. Under `CCCCOC(=O)c1ccccc1C(=O)OCCCC` stands “inactive”; under `COC(=O)N(OC)c1ccccc1COc1ccn(-c2ccc(Cl)cc2)n1`, “inactive”; under `CCCC1COC(Cn2cncn2)(c2ccc(Cl)cc2Cl)O1` (stereo not given), “inactive”. With `Oc1ccccc1-c1ccccc1`, the compound was called inactive. Turning to `CNC(=S)S`, the compound was called inactive. Under `C#CCOS(=O)OC1CCCCC1Oc1ccc(C(C)(C)C)cc1` (stereo not given) stands “inactive”; under `C=CCC1=C(C)C(OC(=O)C2C(C=C(C)C)C2(C)C)CC1=O` (stereo not given), “inactive”. In the case of `CO/C=C(/C(=O)OC)c1ccccc1Oc1cc(Oc2ccccc2C#N)ncn1`, the call was inactive. Take `Cc1cc(Cl)ccc1OCC(=O)O`: the result was inactive.

Consider `COc1nc(NC(C)C)nc(NC(C)C)n1`, for which the result was inactive.

With `COc1ccc(C(c2ccc(OC)cc2)C(Cl)(Cl)Cl)cc1`, the outcome was inactive. As for `CCCN(CCC)c1c([N+](=O)[O-])cc(S(N)(=O)=O)cc1[N+](=O)[O-]`, the compound was called inactive. Turning to `CCNc1nc(Cl)nc(NC(C)C)n1`, the outcome was inactive. `CC(C)(C)c1ccc(CSc2cnn(C(C)(C)C)c(=O)c2Cl)cc1`: the compound was classed as inactive. For the compound `CNC(=O)ON=CC(C)(C)SC`, the compound was called inactive. As for `COP(=S)(OC)Oc1nc(Cl)c(Cl)cc1Cl`, the compound was classed as inactive. For the compound `CC(C)Oc1cc(-n2nc(C(C)(C)C)oc2=O)c(Cl)cc1Cl`, the call was inactive. On to `CCCCNC(=O)OCC#CI`, for which the compound was classed as inactive.
